Among the data in article PMC7819943, “Rice protein-binding microarrays: a tool to detect cis-acting elements near promoter regions in rice” are binding signal values, retold here.

In all, about 39,000 sequences were measured (“fluorescence intensity (a.u.)”: median about 4,300, highest 2% from about 39,000 on). The entries come from a sample that favours the highest values as a whole.

This assay has as its target T1, OsSMF1 (Oryza sativa, UniProt Q6ZLB0 1-436).
T1 sequence: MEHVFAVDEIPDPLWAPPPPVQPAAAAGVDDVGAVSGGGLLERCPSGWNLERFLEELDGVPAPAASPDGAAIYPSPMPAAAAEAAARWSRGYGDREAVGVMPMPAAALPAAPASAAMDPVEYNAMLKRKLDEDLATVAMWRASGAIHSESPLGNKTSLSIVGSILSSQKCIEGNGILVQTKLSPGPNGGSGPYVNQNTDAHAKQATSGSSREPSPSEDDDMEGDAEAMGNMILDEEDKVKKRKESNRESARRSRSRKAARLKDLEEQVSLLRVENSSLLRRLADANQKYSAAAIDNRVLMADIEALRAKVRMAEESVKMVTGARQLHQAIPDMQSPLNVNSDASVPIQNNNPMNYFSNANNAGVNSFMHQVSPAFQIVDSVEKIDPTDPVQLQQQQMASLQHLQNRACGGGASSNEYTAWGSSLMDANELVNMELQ
In words: protein-binding microarray (RPBM); PBS, 2% BSA, 51.3 ng/ul salmon testes DNA, 50 uM zinc acetate, 200 nM TF, 25 C, 1 h; high values mean tight binding. As to conditions: protein: recombinant; tags: N-terminal polyhistidine and DsRed monomer fusion (pET32a); chain copies: 2; label: CyDye5-dUTP incorporated in the synthesized complementary strand; 3' TTTTT single-stranded linker to array surface; dsDNA, one strand shown. In a few lines:
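Using Ni–NTA, transcription factors fused N-terminally to polyhistidine and DsRed were purified after expression in E. coli BL21-CodonPlus. These were incubated at 200 nM with a blocked, double-stranded custom Agilent array for 1 h at 25 °C in a buffer containing 50 µM zinc acetate, and the array was washed. The binding signal is per-feature fluorescence intensity (arbitrary units) on an Axon 4000B scanner.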
For the sequence “TACAAGTATAAAACTTTAGATACGTGGGATTAACACGTCACGGAGTCACCTAGTGCAG”, the binding signal is 6470 fluorescence intensity (a.u.). With “AGAGAGAGAGAGAGAGAGAGAGAGCTCAGGATCGACGAGACGGAGTCACCTAGTGCAG”, the binding signal was 16900 fluorescence intensity (a.u.). For the sequence “CAGAGTTCCGTTCTGAATTTCTGGTGAGTCATCTGCTGAACGGAGTCACCTAGTGCAG”, the binding signal was 8920 fluorescence intensity (a.u.). Turning to “CGATGAGCACCGCAGCGATTGACATATTGCAATATCGTTCCGGAGTCACCTAGTGCAG”, the binding signal is 3550 fluorescence intensity (a.u.).

As to “GCGAGCTGTGCCGTTCTTGATCACCGAGGCGATGGCGGCGCGGAGTCACCTAGTGCAG”, the binding signal is 39200 fluorescence intensity (a.u.). Consider “AGTATTTTAAATCATATACAAGTACGTCACATCATCACTCCGGAGTCACCTAGTGCAG”, for which the binding signal was 3720 fluorescence intensity (a.u.). The figure for “CGCAGCAAGCGTCACGTCACCAACTGTTTGCTCCAACTGTCGGAGTCACCTAGTGCAG” is 9370 fluorescence intensity (a.u.); for “AAGGTGAGGTTGGTCAACATTTGTCATCAAATTTTGATCACGGAGTCACCTAGTGCAG” it is 3400 fluorescence intensity (a.u.). “CGCCACCGTCACCGACCGCGCGCGCACGCACGCACACTCCCGGAGTCACCTAGTGCAG”: the binding signal was 3390 fluorescence intensity (a.u.). Turning to “TTATGAGTTTAGAGGGATGATTAGGATACATGGGAATTTTCGGAGTCACCTAGTGCAG”, the binding signal was 22200 fluorescence intensity (a.u.). In the case of “TCTGTTAGTGTCATACTGTCATCGACATATAATATTCCCTCGGAGTCACCTAGTGCAG”, the binding signal is 42500 fluorescence intensity (a.u.). Take “TGAGAATACCAGATGACAAAAGGTGACAGTAGTTAGGAACCGGAGTCACCTAGTGCAG”: the binding signal is 4190 fluorescence intensity (a.u.). For the sequence “CTTATCTACTTGATATTTGCATATGTATACAGTTTTACTGCGGAGTCACCTAGTGCAG”, the binding signal was 3220 fluorescence intensity (a.u.). In the case of “AATCGATTCTCCACTACTCTCTCGTCATTGTTCCCATGTTCGGAGTCACCTAGTGCAG”, the binding signal was 3270 fluorescence intensity (a.u.). On to “CTCCTAGCAGCAACAGGGCCACGTTTGCTCTGCGAACAGGCGGAGTCACCTAGTGCAG”, for which the binding signal was 4590 fluorescence intensity (a.u.). As to “ATACTAATAGTATAGTAAGCAACTATTGTATGAATTGGCTCGGAGTCACCTAGTGCAG”, the binding signal is 3740 fluorescence intensity (a.u.).

Consider “AAGTGCCTACCAAGCCAGCATCGTGTCATAGCCGGAGCATCGGAGTCACCTAGTGCAG”, for which the binding signal was 3730 fluorescence intensity (a.u.).

Take “GGAGAGCTCCGGGAAGACGCGCGCTGACGCGGCCTCCCTGCGGAGTCACCTAGTGCAG”: the binding signal is 8860 fluorescence intensity (a.u.). Regarding “TTTACTGTAGCACCACATTGTCAAATTATGACGTAATTAGCGGAGTCACCTAGTGCAG”, the binding signal is 5440 fluorescence intensity (a.u.).

In the case of “TGGGAGAGGGTAGTAGGTGGGCCGAGGTACACACGTGGGGCGGAGTCACCTAGTGCAG”, the binding signal is 5560 fluorescence intensity (a.u.). In the case of “TCCGCCGCCTCGGTCGGCTCACGCGTCCATGTCCATCCCGCGGAGTCACCTAGTGCAG”, the binding signal was 3600 fluorescence intensity (a.u.).

With “TCGCTGATGAAAATGATGAGCATGGTGAGGGGAAGAAGGGCGGAGTCACCTAGTGCAG”, the binding signal is 22400 fluorescence intensity (a.u.). The figure for “GCAGGAGCAAAGCGCTTACTTTTGCCTCACACTGTATAGTCGGAGTCACCTAGTGCAG” is 45400 fluorescence intensity (a.u.); for “AATTGATTTCTCTATAGACAAATAGGGAATGCCAGATTGACGGAGTCACCTAGTGCAG” it is 20100 fluorescence intensity (a.u.); for “AATATTTACATTACTAAATTAGTTTTATTAAATTAATAATCGGAGTCACCTAGTGCAG” it is 19800 fluorescence intensity (a.u.).

“TGGAGGAGGAGGAGGGGAGACCACCGGAGGTAGGCGAATCCGGAGTCACCTAGTGCAG”: the binding signal is 3140 fluorescence intensity (a.u.). The value for “CATTTTGTACTTTGACAAGTATTTAATATTTGCCAGTAGTCGGAGTCACCTAGTGCAG” was 65100 fluorescence intensity (a.u.); that for “AAGATCATCACAATTCATCACTCACAACCACATCACATCCCGGAGTCACCTAGTGCAG” was 3260 fluorescence intensity (a.u.).

For “CATATAACAAGTGACTGGCACACAAACCCACAATGAAGTGCGGAGTCACCTAGTGCAG”, the binding signal was 43500 fluorescence intensity (a.u.). Consider “CATATAATTGATAGCAGCATGACAGATTGCCAGTTAGCCGCGGAGTCACCTAGTGCAG”, for which the binding signal is 3290 fluorescence intensity (a.u.).

As for “CTGTGTGAACAACAAATCAATGGCCACGTCATATATGTACCGGAGTCACCTAGTGCAG”, the binding signal was 16800 fluorescence intensity (a.u.).

As for “CCTTCTTAACAGTCTGTGAAGCTCTGCCATCTCACCGTCTCGGAGTCACCTAGTGCAG”, the binding signal is 3820 fluorescence intensity (a.u.).

With “TGGCCGGAATCACACGCACAAGGTGCTGCGTCACCTATAACGGAGTCACCTAGTGCAG”, the binding signal is 9040 fluorescence intensity (a.u.). The figure for “TTCCTGACTTCCTCCTCCCTTTCTTCTCTCGCCGCCGAGACGGAGTCACCTAGTGCAG” is 41400 fluorescence intensity (a.u.). Regarding “TTTTGCTTAGCTGTTCTGTAATTGTCGATTTGAATTGGATCGGAGTCACCTAGTGCAG”, the binding signal is 3500 fluorescence intensity (a.u.). As to “AGCAGAGTGATCTCTGATGGTCACGGGCCGAGAAGGGAAGCGGAGTCACCTAGTGCAG”, the binding signal was 45700 fluorescence intensity (a.u.). Take “TGCAAATTGTGCTTTTCTATTCTGTTGTGTCTTCTGCTTTCGGAGTCACCTAGTGCAG”: the binding signal is 40700 fluorescence intensity (a.u.). Consider “TACATTTCTTTGACAAAACTTTTATAACCAGCTGATGTGGCGGAGTCACCTAGTGCAG”, for which the binding signal is 11400 fluorescence intensity (a.u.). Turning to “TCGGGTGAGCGAGTGAGTGGGCGAGGAGGCGCGGCGGCGGCGGAGTCACCTAGTGCAG”, the binding signal was 3800 fluorescence intensity (a.u.).

“TTCGTCCGTGCGTGCGTGCGTGCGCGACTCGCTCTCACACCGGAGTCACCTAGTGCAG”: the binding signal was 10700 fluorescence intensity (a.u.). Take “ACTTCACCAGTTCACCACCGTGGCACTCCCTGGGACTGAACGGAGTCACCTAGTGCAG”: the binding signal is 3640 fluorescence intensity (a.u.). As for “TACTTCTACCTACCTTACCAAGTCCTGACAGTTACAACGTCGGAGTCACCTAGTGCAG”, the binding signal was 55400 fluorescence intensity (a.u.). As to “TCGCCGCCGCGGCCGCCTCCACCTCATCATCTCCCACCTCCGGAGTCACCTAGTGCAG”, the binding signal was 7900 fluorescence intensity (a.u.). With “CTCTTCAGGGAACAGAATCAAATCAGCATTTTAACTAACTCGGAGTCACCTAGTGCAG”, the binding signal is 40100 fluorescence intensity (a.u.).
